# According to PubChem BioAssay:
# Calls of active or inactive are those of the source.
# Assays:
# Albumin (Bos taurus) = Albumin (Bos taurus) (UniProt P02769); experiment: compounds binding labelled BSA control protein – biochemical, small-molecule microarray, Alexa647 label, 635/667 nm fluorescence, artefact control for SMM control protein annotation, profiling panel (AID 1118); conditions: BSA-A647 binding, fluorescence 635 nm, higher = more signal;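 further: score merges 667 nm emission intensity and signal-to-noise per printed compound spot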
# Chain of Albumin (Bos taurus) (P02769 whole entry, looked up): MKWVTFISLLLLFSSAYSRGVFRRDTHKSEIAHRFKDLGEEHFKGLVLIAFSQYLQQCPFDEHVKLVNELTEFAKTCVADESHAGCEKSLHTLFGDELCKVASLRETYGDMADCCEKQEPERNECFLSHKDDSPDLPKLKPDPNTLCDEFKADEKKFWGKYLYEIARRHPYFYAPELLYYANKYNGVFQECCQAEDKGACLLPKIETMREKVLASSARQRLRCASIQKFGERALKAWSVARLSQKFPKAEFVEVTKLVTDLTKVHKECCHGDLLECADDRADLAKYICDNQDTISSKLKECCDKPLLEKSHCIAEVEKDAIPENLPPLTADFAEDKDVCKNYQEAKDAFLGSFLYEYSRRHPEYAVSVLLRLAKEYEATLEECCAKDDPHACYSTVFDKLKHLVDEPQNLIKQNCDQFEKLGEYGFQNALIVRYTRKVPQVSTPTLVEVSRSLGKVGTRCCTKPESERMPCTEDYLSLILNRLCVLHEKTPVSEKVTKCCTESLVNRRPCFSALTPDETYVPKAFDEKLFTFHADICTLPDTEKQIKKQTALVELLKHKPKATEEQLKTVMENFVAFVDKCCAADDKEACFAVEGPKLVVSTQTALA
# [1] = probe aXIP binding to arrayed compounds – biochemical, NeuroSMM set, 635/667 nm fluorescence, primary screen (AID 1119); conditions: small-molecule microarray, higher = more signal, called active from +8 up or from −8 down;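 further: probe is the protein aXip251-270 applied at 1 µg/mL to compound-printed slides; binding of probe to printed compounds measured as 667 nm fluorescence plus signal to noise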
# [2] = probe aNOTCH3 binding on compound microarray – biochemical, small-molecule microarray, 635/667 nm fluorescence, primary screen (AID 1120); conditions: higher = more signal;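 further: probe is a biotin-tagged antibody raised against NOTCH3 rather than NOTCH3 protein; score merges spot fluorescence near 667 nm with spot signal to noise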
# [3] = probe aNOTCH2 binding on compound microarray – biochemical, small-molecule microarray, 635/667 nm fluorescence, primary screen (AID 1121); conditions: higher = more signal;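 further: score merges feature fluorescence read at 667 nm with its signal to noise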
# [4] = target: Carbonic anhydrase 2 (Homo sapiens) (UniProt P00918); experiment: compounds binding carbonic anhydrase 2 – biochemical, small-molecule microarray, Alexa647-labelled CAII, profiling panel (AID 1122); conditions: CAII-A647 binding fluorescence, higher = more signal
# [5] = COS7 lysate on small-molecule microarray, probe aHis, 635 nm (AID 1123); conditions: COS7 cell lysate, fluorescence, higher = more signal;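 further: z-score combines 667nm fluorescence intensity with signal-to-noise per printed compound spot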
# [6] = probe aLAP1 signal on lysate-treated microarray – cell lysate, small-molecule microarray, COS7 lysate, primary screen (AID 1124); conditions: probe aLAP1, fluorescence, higher = more signal;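 further: lysate comes from COS7 cells expressing LAP1 and is applied at 0.3 µg/mL; score merges spot fluorescence near 667 nm with signal-to-noise over triplicate slides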
# Sam68 (KHDRBS1) = experiment: compounds binding KHDRBS1 protein – biochemical, small-molecule microarray, 635 nm fluorescence, primary screen (AID 1125); conditions: higher = more signal;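 further: score merges 667 nm channel intensity with signal to noise over triplicate slides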
# [7] = test system: Chordin-like protein 2 (CHRDL2); experiment: compounds binding chordin-like 2 – biochemical, small-molecule microarray, 635 nm fluorescence, primary screen (AID 1126); conditions: fluorescence 635 nm, higher = more signal;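 further: printed compound slides probed with Chrdl2 protein at 4 µg/mL for 1 h at 4 C; score merges 667 nm emission intensity with signal to noise over three replicate slides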
# [8] = target: Concanavalin-A (Canavalia ensiformis) (UniProt P02866); experiment: compounds binding concanavalin A lectin – biochemical, small-molecule microarray, Alexa647 label, 635 nm, artefact control for SMM control protein annotation, primary screen (AID 1127); conditions: ConA-A647 binding fluorescence, higher = more signal;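 further: z combines 667 nm emission intensity with signal-to-noise across three replicate slides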
# Chain of Concanavalin-A (Canavalia ensiformis) (P02866 whole entry, looked up): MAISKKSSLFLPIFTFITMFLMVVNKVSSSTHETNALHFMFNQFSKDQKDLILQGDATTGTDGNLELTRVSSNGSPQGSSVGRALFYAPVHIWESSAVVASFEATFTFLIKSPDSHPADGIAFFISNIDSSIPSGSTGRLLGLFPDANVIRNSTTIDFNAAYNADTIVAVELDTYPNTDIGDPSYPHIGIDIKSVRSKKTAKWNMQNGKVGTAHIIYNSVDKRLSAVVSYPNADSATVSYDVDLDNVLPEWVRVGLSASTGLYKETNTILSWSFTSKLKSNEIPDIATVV
SMILES,composite z-score (Albumin (Bos taurus)),composite Z-score [1],composite z-score [2],composite z-score [3],composite z-score [4],composite z-score [5],composite z-score [6],composite z-score (Sam68 (KHDRBS1)),composite z-score [7],composite z-score [8]
COC(=O)c1c2oc(c1C(=O)OC)C(=O)NC1(CCCCC1)c1cn(nn1)C[C@H](Cc1ccccc1)NC(=O)N[C@H](CO)CC2,0.692,0.992 (inactive),-0.207,-0.167,0.269,1.75,-0.0871,0.789,0.296,0.91
C=CCC(OC(C)=O)[C@@H]1[C@@H](N(Cc2ccc(-c3cccc(C(F)(F)F)c3)o2)C(=O)Cc2ccc(OC)cc2)c2cc(OCCCO)ccc2N1C(=O)c1ccc2ccccc2c1 (stereo not given in full),0.268,-0.616 (inactive),0.0423,-0.131,0.228,1.14,-0.0744,-0.651,-0.0916,-0.471
OCCCC1=CC(C2CC2)N(Cc2cccc(OC(F)(F)F)c2)CC1 (stereo not given),0.485,0.438 (inactive),-0.284,-0.177,0.783,0.421,0.833,-0.441,-0.106,-0.807
COCCCNC(=O)[C@@H]1c2ccccc2C(=O)N(Cc2ccccc2OC)[C@H]1c1ccc(CO)cc1,0.459,0.414 (inactive),-0.0932,-0.155,0.711,1.36,-0.355,-0.268,0.447,0.948
CC(C)(C)OC(=O)CC[C@]1(C(N)=O)N=C(c2ccc(OCCCO)cc2)O[C@H]1c1ccccc1,0.963,0.0933 (inactive),0.405,0.133,0.848,3.21,0.834,1.25,-1.34,0.32
Cc1ccc(S(=O)(=O)N2C[C@@H](C(=O)O)[C@H](Sc3ccccc3)C[C@H]2c2ccccc2)cc1,0.855,-0.202 (inactive),0.418,0.0456,0.732,1.99,0.89,1.29,-0.75,1.13
[N-]=[N+]=NCc1ccccc1[C@H]1OC(c2ccc(OCCCO)cc2)=N[C@@]1(Cc1ccccc1)C(=O)N1CCCCC1,0.515,-0.34 (inactive),0.234,-0.133,0.591,2.32,0.284,1.29,-0.237,1.08
O=C1C2C=CC(C(O)C=Cc3ccc([N+](=O)[O-])cc3)N(Nc3ccccc3F)C2C(=O)N1c1ccccc1 (stereo not given),0.868,0.139 (inactive),0.127,-0.147,0.651,2.31,0.885,1.3,0.0612,1.15
COCCOC(=O)N1C(=O)[C@@]2(c3cc(C#CC4=CCCCC4)ccc31)[C@H](C(N)=O)[C@H]1C(=O)O[C@H](c3ccccc3)[C@H](c3ccccc3)N1[C@@H]2c1ccc(O)cc1,0.744,-0.158 (inactive),0.116,0.117,0.433,1.83,0.322,1.3,0.302,1.11
COc1ccc([Si](C)(C)[C@H]2[C@H](CC(=O)N3CCC[C@H]3CO)O[C@@]3(C(=O)N(Cc4cccc(N5CCOC5=O)c4)c4ccccc43)[C@@H]2C)cc1,-0.185,-0.0054 (inactive),-0.095,-0.151,0.334,0.626,0.218,1.26,1.36,0.996
O=C1NC(=O)C2C1C=CC(C(O)C1CC=CCC1)N2Nc1ccccn1 (stereo not given),-0.459,0.945 (inactive),0.137,-0.0272,0.79,0.793,0.643,0.231,1.05,0.497
C=C(CCCC)/C(=C/C[C@H](OC(C)=O)c1ccc(OCCO)cc1)c1cnc2ccccc2c1,0.466,0.0474 (inactive),0.116,-0.108,0.471,1.2,0.117,1.31,1.05,0.817
C=CCN1Cc2ccccc2[C@@H]2OC(c3ccc(OCCCO)cc3)=N[C@]2(CCS(=O)(=O)c2ccccc2)C1=O,-0.292,0.187 (inactive),0.233,-0.0664,0.254,2.96,0.725,1.3,1.03,1.21
O=C1O[C@@H](c2ccccc2)[C@@H](c2ccccc2)N2[C@@H](c3ccccc3OCCO)[C@]3(C(=O)Nc4ccc(C#CC5(O)CCCCCC5)cc43)[C@@H](C(=O)N3CCN(c4ncccn4)CC3)[C@H]12,0.287,0.276 (inactive),-0.0416,-0.131,0.398,1.47,0.795,1.21,0.183,1.02
O=C1O[C@H](c2ccccc2)[C@H](c2ccccc2)N2[C@H]1[C@@H](C(=O)N1CCN(c3ncccn3)CC1)[C@]1(C(=O)Nc3ccc(C#CC4=CCCCC4)cc31)[C@H]2c1ccccc1OCCO,0.28,-0.0798 (inactive),0.503,0.123,0.491,1.88,1.19,1.28,0.646,1.16
COc1ccc([Si](C)(C)[C@@H]2[C@@H](CC(=O)N3CCC[C@H]3CO)O[C@]3(C(=O)N(Cc4cccc(I)c4)c4ccccc43)[C@H]2C)cc1,-0.392,0.119 (inactive),0.175,-0.0956,0.644,0.066,0.0817,1.31,1.45,0.938

SMILES,composite z-score (Albumin (Bos taurus)),composite Z-score [1],composite z-score [2],composite z-score [3],composite z-score [4],composite z-score [5],composite z-score [6],composite z-score (Sam68 (KHDRBS1)),composite z-score [7],composite z-score [8]
COC(=O)[C@@]1(Cc2ccc(OC)cc2)[C@H]2c3cc(C(=O)N(C)C)n(Cc4ccc(C(F)(F)F)nc4)c3C[C@H]2CN1C(=O)c1ccccc1,0.92,3.72 (inactive),0.17,0.183,0.752,2.11,0.017,-0.354,0.181,-0.0962
CN1CCC(CCCO)=CC1c1cccs1 (stereo not given),-0.552,0.639 (inactive),-0.0048,-0.148,0.74,-0.743,-0.476,-0.203,-0.154,-0.384
CCOc1ccc(N2C(=O)CSC2c2cccc([N+](=O)[O-])c2)cc1 (stereo not given),0.954,0.625 (inactive),0.133,-0.14,0.36,1.63,0.181,0.829,0.428,0.789
CC(C)[Si](C#CCCCC#N)(Oc1ccccc1Br)C(C)C,0.435,0.147 (inactive),-0.0377,-0.092,0.508,0.51,0.0245,0.993,0.299,0.912
CCOC(=O)C[C@H]1[C@H](OC(=O)c2ccc(C(=O)c3ccccc3)cc2)[C@@H](NC(=O)Cc2ccc(OC)cc2)c2cc(OCCCO)ccc2N1C(=O)c1ccc2ccccc2n1,0.701,0.0505 (inactive),-0.0445,-0.0868,0.151,1.34,0.493,1.09,-0.0473,0.818
COC(=O)[C@@]1(Cc2ccccc2)[C@H]2c3cc(C(=O)N4CCCC4)n(Cc4ccc(O)c(OC)c4)c3C[C@H]2CN1C(=O)c1ccccc1,0.638,-0.0662 (inactive),0.63,0.302,0.83,2.37,0.0364,0.008,-1.62,0.284
COc1ccc([Si](C)(C)[C@@H]2[C@@H](CCn3cc([C@H](O)c4ccccc4)nn3)O[C@]3(C(=O)N(Cc4cccc(N5CCC5=O)c4)c4ccccc43)[C@H]2C)cc1,-0.185,-0.0405 (inactive),-0.152,-0.0598,-0.105,0.288,0.0413,-0.233,0.422,0.0651
COC(=O)C(CC#Cc1ccc2c(c1)[C@]1(C(=O)N2)[C@H](c2ccccc2OCCO)N2[C@H](c3ccccc3)[C@H](c3ccccc3)OC(=O)[C@H]2[C@@H]1C(=O)O)C(=O)OC,0.573,0.0066 (inactive),0.194,-0.1,0.367,1.7,0.375,1.3,0.132,1.09
COCCOC(=O)N1C(=O)[C@@]2(c3cc(C#CCCO)ccc31)[C@H](c1ccc(O)cc1)N1[C@H](c3ccccc3)[C@H](c3ccccc3)OC(=O)[C@H]1[C@@H]2C(=O)N1CCN(c2ncccn2)CC1,0.435,0.982 (inactive),1.28,0.51,0.183,2.92,0.782,1.29,0.677,1.16
CS(=O)(=O)CCOC(=O)C1=CC(CCCO)=CC(c2ccc(CN3CCCC3)cc2)N(Cc2cccc(OC(F)(F)F)c2)C=C1C(=O)OCCS(C)(=O)=O (stereo not given),0.0883,0.25 (inactive),0.111,-0.0254,0.454,1.16,0.0212,1.26,0.379,0.644
COc1ccc(C(O)C2C=CC3C(=O)N(C)C(=O)C3N2NC(=O)OC(C)(C)C)c2ccccc12 (stereo not given),1.02,-0.128 (inactive),0.424,0.0315,0.745,2.98,0.404,1.3,-0.345,1.11
O=C1OCCC=C[C@H]2OC34C=CCN(c5ccc(Cl)cc5)C(=O)[C@H]3N(CCCO)C(=O)[C@@H]4C12 (stereo not given in full),-0.989,-0.118 (inactive),-0.237,-0.186,0.268,-0.714,0.27,-1.21,-0.406,-0.295
COc1ccc(C(O)C2C=CC3C(=O)N(C)C(=O)C3N2N(c2ccccc2)c2ccccc2)c2ccccc12 (stereo not given),-0.111,1.39 (inactive),0.237,-0.0017,0.677,-0.198,0.976,-0.481,0.776,0.369
CC(C)C(=C=CC[C@H](O)c1ccc(CO)o1)CCO,0.906,0.304 (inactive),-0.111,-0.148,0.756,0.514,0.792,0.856,0.0622,0.828
COC(=O)[C@@]1(Cc2ccc(F)cc2)[C@H]2c3cc(C(=O)N(C)C)n(Cc4cc(C)n(C)n4)c3C[C@H]2CN1C(=O)c1ccccc1,1.03,0.467 (inactive),0.19,0.0552,0.806,3.08,0.738,1.31,-0.141,1.01
COc1ccc([Si](C)(C)[C@@H]2[C@@H](CCO)O[C@]3(C(=O)N(Cc4cccc(N5CCOC5=O)c4)c4ccccc43)[C@H]2C)cc1,0.757,-0.295 (inactive),0.326,-0.0907,0.219,0.531,-0.231,1.15,-0.0408,1.12
